Calls of active or inactive are those of the source. How the source made its calls: active means hit-call score of the fitted dose curve at least 0.9, where 1 is the maximum; inactive means score below 0.9.

Retinoic acid receptor alpha (Homo sapiens), sequence (P10276 whole entry, looked up): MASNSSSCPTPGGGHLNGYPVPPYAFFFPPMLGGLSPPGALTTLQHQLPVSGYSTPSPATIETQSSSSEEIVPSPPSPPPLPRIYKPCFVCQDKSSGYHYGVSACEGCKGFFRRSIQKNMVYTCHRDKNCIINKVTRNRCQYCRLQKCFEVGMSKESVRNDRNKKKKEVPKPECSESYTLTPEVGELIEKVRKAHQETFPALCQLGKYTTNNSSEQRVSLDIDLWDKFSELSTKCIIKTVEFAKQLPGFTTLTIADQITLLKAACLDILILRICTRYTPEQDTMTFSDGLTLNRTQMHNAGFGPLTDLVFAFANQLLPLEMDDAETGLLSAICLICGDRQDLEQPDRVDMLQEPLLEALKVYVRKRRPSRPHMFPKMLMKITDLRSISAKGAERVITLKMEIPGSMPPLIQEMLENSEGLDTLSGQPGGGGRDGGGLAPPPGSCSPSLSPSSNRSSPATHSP

The assay concerns the target Retinoic acid receptor alpha (Homo sapiens) (UniProt P10276). The assay is described as follows: ATG_DR5_RAR_CIS: Attagene CIS-FACTORIAL HepG2 Assay for human Retinoic Acid Receptor Alpha (RARE), DR5 submotif (AID 2282934).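 On AC50: reporter responds to endogenous RAR alpha beta and gamma in HepG2 not RARA alone.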 Conditions: HepG2 Attagene cis-factorial RARE DR5 reporter, mRNA; actives raise or lower the signal. The procedure:
ATG_CIS is a cell-based, multiplexed-readout assay that uses HepG2, a human liver cell line, with measurements taken at 24 hours after chemical dosing in a 24-well plate.ATG_DR5_RAR_CIS is one of 52 assay component(s) measured or calculated from the ATG_CIS assay. It is designed to make measurements of mRNA induction, a form of inducible reporter, as detected with fluorescence intensity signals by Reverse transcription polymerase chain reaction (RT-PCR) and Capillary electrophoresis technology.Data from the assay component ATG_DR5_RAR_CIS was analyzed into 1 assay endpoint. This assay endpoint, ATG_DR5_CIS, was analyzed with bidirectional fitting relative to DMSO as the negative control and baseline of activity. Using a type of inducible reporter, measures of mRNA for gain or loss-of-signal activity can be used to understand the reporter gene at the transcription factor-level as they relate to the gene RARA and RARB and RARG. Furthermore, this assay endpoint can be referred to as a primary readout, because this assay has produced multiple assay endpoints where this one serves a reporter gene function. To generalize the intended target to other relatable targets, this assay endpoint is annotated to the nuclear receptor intended target family, where the subfamily is non-steroidal.
Human liver HepG2 cells are transiently transfected with multiple reporter transcription units (MRTUs) in 6-well plates using FuGene 6 reagent (Roche; 3 ml FuGene/1 mg DNA). The MRTU constructs are regulated by a cis-regulating element (promoter). […] A major difference between the CIS and TRANS system is that in CIS activities of endogenous TFs are measured, whereas the TRANS assay evaluates changes in activities of exogenous, chimeric NR-Gal4 proteins. […] At the end of 24 hour incubation, total RNA was isolated using TriZol reagent (Invitrogen). The isolated RNA is then reverse-transcribed using oligo(dT) primer and Mo-MLV reverse transcriptase (Invitrogen) with DNAse I (Ambion) treatment for 30 min. The one-tenth of the produced cDNA was amplified by PCR using Taq DNA polymerase (Invitrogen) and two reporter sequence-specific primers. The PCR products were fluorescently labeled by primer extension with 6-arboxyfluorescein (6-FAM) 5'-labeled reporter sequence-specific primer (2 min at 95 C, 20 s at 68 C and 10 min at 72 C) and these products were digested with 5U of HpaI (New England Biolabs) for 2h at 37 C. The fragments were purified using Qiaquick PCR columns (Qiagen), analyzed on an ABI 3130xL genetic analyzer (Applied Biosystems) with peak positions identified by using a set of X-rhodamine (ROX)-labeled MapMarker1000 molecular weight standards (BioVentures). The raw capillary electrophoresis data was processed using Attagraph software (Attagene).
Consider `C=CCNCC=C`, for which the compound was called inactive.
The term AC50 denotes the midpoint of the concentration-response curve, whichever way the signal moves. For `CCCCCCCCCCCC(C)=O`, the half-maximal activity concentration (AC50) was 69.4 µM (active).
Turning to `COC(=O)c1ccccc1C`, the compound was called inactive.
On the same count and under the same terms, the value for `CC(=O)OC/C=C(/C)CCC=C(C)C` was “inactive”.
Still for that read-out and setting: the value for `Oc1ccc(/C=C/c2cc(O)cc(O)c2)cc1` was “inactive”; that for `CC(C)COC(=O)CC(C(=O)OCC(C)C)S(=O)(=O)O` (stereo not given) was “inactive”.
Take `COC(=O)C=Cc1ccccc1`: the call was inactive.
Still for that read-out and setting: the value for `CCCC(C)C(=O)OCC` (stereo not given) was “inactive”; that for `CCCCCCCCCCCCC` was “inactive”; that for `CCOC(=O)c1ccc(C)cc1` was “inactive”.
As to `CCCC/C=C/C=C\C=O`, the call was inactive.
On the same count and under the same terms, under `CC12CCC(CC1)C(C)(C)O2` stands “inactive”; under `CC(=O)OC1CCCCC1C(C)(C)C` (stereo not given), “inactive”; under `O=C(C=Cc1ccccc1)OCCc1ccccc1`, “inactive”.
For the compound `CC/C=C\C/C=C\C/C=C\CCCCCCCC(=O)OC`, the AC50 is 100 µM (active).
For the compound `CCCCC(=O)O`, the compound was classed as inactive.
The same measure, in the same setting: under `O=C(O)CC(C(=O)O)S(=O)(=O)O` (stereo not given) stands “inactive”; under `OCCCc1ccccc1`, “inactive”; under `CCCCC/C=C\C/C=C\CCCCCCCC(=O)O`, “inactive”.
On to `C=CC(=O)NC(C)(C)C`, for which the AC50 was 27.2 µM (active).
Consider `N=C1C=CC(=C(c2ccc(N)cc2)c2ccc(N)cc2)C=C1`, for which the call was inactive.
The same measure, in the same setting: under `NC(=O)Nc1ccccc1` stands “inactive”.
Same read-out and setting: the value for `CCCCCCCCC(CO)CCCCCC` (stereo not given) was “inactive”; that for `Cc1cc(C)n(CO)n1` was “inactive”.
For the compound `CCc1cccc(C)c1N(C(=O)CS(=O)(=O)O)C(C)COC` (stereo not given), the outcome was inactive.
Regarding `C=CC(C)(CCC=C(C)C)OC(=O)C=Cc1ccccc1` (stereo not given), the call was inactive.
With `Cc1ccc([N+](=O)[O-])cc1N`, the call was inactive.
Still for that read-out and setting: under `CCC(=O)C1CC(C(C)C)CC=C1C` (stereo not given) stands “inactive”; under `CCOC(=O)C1=NN(c2ccc(Cl)cc2Cl)C(C)(C(=O)OCC)C1` (stereo not given), “inactive”; under `CC(=O)C(C)C`, “inactive”.
Turning to `CN(C)c1ccc2nc3ccc(=[N+](C)C)cc-3sc2c1`, the result was inactive.
The same measure, in the same setting: the value for `CCCCOC(=O)C(C)CC` (stereo not given) was “inactive”; that for `C=CCCCCCCCCC=O` was “inactive”; that for `CC=CC(=O)OCC(C)C` was “inactive”.
The same measure, in the same setting: under `CC(C)CO` stands “inactive”; under `CCCCCCCO`, “inactive”; under `CCCCC(C=O)CC` (stereo not given), “inactive”.
Same read-out and setting: under `CCCCCC[C@@H](O)C/C=C\CCCCCCCC(=O)OCC(O)CO` (stereo not given in full) stands “inactive”; under `CC1(C)CC(O)CC(C)(C)N1[O]`, “inactive”.
Turning to `C=Cc1cccc(C)c1`, the compound was called inactive.

For the origin of these results see PubChem BioAssay (EPA / NIEHS).
